A selection: hits, their analogues and other compounds. The true share with any hit is near 11%.
HP1b chromo inh – HTS for Inhibitors of HP1-beta Chromodomain Interactions with Methylated Histone Tails; Chromobox protein homolog 1 (Homo sapiens), P83916; AlphaScreen HP1-beta / biotin-H3K9me3 peptide binding; Potency, µM (highest dose often 114 µM), inactives show top-dose activity change, negative = inhibition, actives largely listed as inhibitors; actives 0.56% (n = 390,000); AID 540317, 2011; further: nearly all actives have a fitted effect of over 70% in size
Target sequence (P83916 whole entry, looked up): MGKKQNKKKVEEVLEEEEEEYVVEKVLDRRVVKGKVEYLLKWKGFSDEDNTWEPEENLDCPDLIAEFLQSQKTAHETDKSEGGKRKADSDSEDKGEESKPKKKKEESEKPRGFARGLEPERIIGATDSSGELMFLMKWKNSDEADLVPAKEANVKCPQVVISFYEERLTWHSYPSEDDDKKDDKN
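HP1-beta protein (50 nM final) preincubated 30 min at room temperature with biotinylated H3(1-18)K9me3 peptide (50 nM) in PBS pH 7.4, 0.01% Tween-20, then compound added for 30 min. AlphaScreen streptavidin donor/nickel chelate acceptor beads (10 ug/mL final), 30 min dark, luminescence read.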
JMJD2A Tudor – qHTS Assay for Inhibitors of JMJD2A-Tudor Domain; actives 4.4% (n = 390,000); AID 504339, 2011; Lysine-specific demethylase 4A (Homo sapiens), O75164; AlphaScreen JMJD2A-Tudor / H3K4me3 peptide binding; Potency, µM (titrated, usually from 114 µM), for the others: at the highest dose activity change, negative = inhibition, actives largely listed as inhibitors; further: on the % scale 0 is the no-effect control and ±100 the full control effect; nearly all actives have a fitted effect of over 50% in size
BAZ2B block – qHTS Assay for Inhibitors of BAZ2B; AlphaScreen BAZ2B-H3K14Ac peptide displacement; Potency, µM (titrated, usually from 114 µM), without a hit: at the highest dose activity change, negative = inhibition, actives largely listed as inhibitors; actives 4.4% (n = 360,000); further: on the % scale 0 is the no-effect control and ±100 the full control effect; nearly all actives have a fitted effect of over 60% in size
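Inhibition is scored as reduced AlphaScreen emission. The BAZ2B/b-H3(5-23)K14Ac complex (50 nM each) in PBS pH 7.4, 0.01% Tween-20 meets compound (up to 110 uM) for 30 min at RT before bead addition.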
G9a block – qHTS Assay for Inhibitors of Histone Lysine Methyltransferase G9a | G9a H3K9 monomethylation, AlphaScreen, 2 h | actives 8.8% (n = 350,000) | AID 504332, 2011 | Potency, µM (titrated, usually from 102 µM), for inactives: at the top dose activity, negative = inhibition, usual class: inhibitors; further: on the % scale 0 is the no-effect control and ±100 the full control effect; nearly all actives have a fitted effect of over 75% in size
Target sequence (Q96KQ7 913-1193 limits assumed): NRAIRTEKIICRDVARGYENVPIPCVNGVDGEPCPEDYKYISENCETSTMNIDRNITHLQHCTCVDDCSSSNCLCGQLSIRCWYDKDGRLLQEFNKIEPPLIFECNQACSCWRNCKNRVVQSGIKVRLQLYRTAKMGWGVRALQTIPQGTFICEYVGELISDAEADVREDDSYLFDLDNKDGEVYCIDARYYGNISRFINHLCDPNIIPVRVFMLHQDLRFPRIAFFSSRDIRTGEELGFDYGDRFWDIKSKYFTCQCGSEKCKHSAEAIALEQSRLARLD
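Signal arises when biotinylated H3K9 peptide, once monomethylated, bridges streptavidin donor and antibody-captured acceptor beads. Enzyme at 20 nM was preincubated 15 min with test compounds; peptide 500 nM and SAM 20 uM then reacted for 2 h.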
L3MBTL1 block – qHTS Assay for the Inhibitors of L3MBTL1; Potency, µM (series often up to 57.1 µM), for the others: at the top dose activity, negative = inhibition, actives largely listed as inhibitors; actives 0.66% (n = 230,000); Lethal(3)malignant brain tumor-like protein 1 (Homo sapiens), Q9Y468; AID 485360, 2010; AlphaScreen L3MBTL1–H3K9me1 peptide binding; further: on the % scale 0 is the no-effect control and ±100 the full control effect; nearly all actives have a fitted effect of over 60% in size
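AlphaScreen proximity signal between nickel-chelate acceptor and streptavidin donor beads (final 10 ug/mL) reports binding of 50 nM L3MBTL1 to 75 nM biotin-H3 K9me1 peptide; complex incubated with compounds 30 min at room temperature; cefsulodin titration as control.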
An asterisk follows results filed as active; ? = inconclusive; · = no result given; [ ] = dose if it differs, or a comment. The call rests on the fitted dose curve; in most records, active means well fitted inhibition curve with a large enough effect; inconclusive means small, poorly fitted or top-dose-only effect; inactive means no such curve, though single readings can be large or run the other way. Potency means the concentration at half of the fitted maximal effect.

SMILES | HP1b chromo inh | JMJD2A Tudor | BAZ2B block | G9a block | L3MBTL1 block
O=c1/c(=C/c2ccccn2)sc2n1CN(c1ccccc1)CN=2 | -37.2% | 3.8%[11.4 µM] | 6.9% | 50.1µM* | -2.9%
CCOC(=O)N1CCc2c(sc(NCc3ccc(OCC)cc3)c2C(=O)Nc2ccc(OC)cc2OC)C1 | -3.9% | ? | -37.1% | 7.94µM* | ·
CC1=NN(c2ccccc2)C(=O)/C1=C/c1cccs1 | ? | 39.8µM* | 15.8µM* | 31.6µM* | ?
CCCOc1ccc(N2C(=O)CC(N(CCc3ccc(OC)cc3)C(=O)c3cccc(F)c3)C2=O)cc1 (centres undefined) | 11.8% | -28.9% | 4.1% | 44.7µM* | -1.0%
COC(=O)c1ccc(OCCCCN2CC(C)OC(C)C2)cc1 (centres undefined) | ? | 11.2µM* | 79.4µM* | 2.82µM* | 15.6%
Cc1ccc(S(=O)(=O)CC(=O)Nc2nc(C(C)(C)C)cs2)cc1 | 15.5% | -5.0% | -6.0% | 39.8µM* | ·
Nc1nc(-c2cc3c(cc2Cl)OCCO3)cs1 | 4.9% | -22.8% | ? | 14.1µM* | -5.4%
COC(=O)c1ccc(OCCN2CCCCCC2)cc1 | 4.4% | -28.0% | ? | 35.5µM* | 13.6%
C/C=C\C(=O)Nc1cccc(C2=NOC3(C2)C[C@@H](C(N)=O)N(C(=O)C2(C)CC2)C3)c1 (some centres undefined) | 29.8% | -5.0% | 3.4% | -1.2%[12.7 µM] | ·
CCC1Sc2ccc(S(=O)(=O)CCC(=O)Nc3ccccc3Br)cc2NC1=O (centres undefined) | 41.7% | -8.2% | -18.7% | 5.5%[59 µM] | ·
O=C(NNC(=O)c1ccncc1)c1ccccc1 | -38.0% | -1.4% | -7.8% | -1.8% | ·
Cc1ccc(NC(=O)c2ccc(S(=O)(=O)N(C)c3ccccc3)cc2)cc1S(=O)(=O)N1CCOCC1 | 19.2% | -22.2% | · | · | ·
O=S(=O)(c1ccc(Cl)cc1)N(CCCN1CCOCC1)Cc1cccs1 | 14.8% | 8.91µM* | 50.1µM* | 28.2µM* | ·
O=C1NC2(CCCCC2)C(=O)N1/N=C/c1ccccc1Br | 35.2% | -14.8% | -16.3% | 14.2% | ·
Cc1ccc(OCC(=O)Nc2ccc(O)c(C(=O)O)c2)cc1C | 8.8% | -16.9% | 4.8% | 35.5µM* | 0.4%
O=C1OC/C(=C(/O)c2ccc(Cl)cc2)C1=O | 60.7% | -13.3% | -36.2% | 39.8µM* | 8.4%
COc1ccc(C2(c3ccc(OC)cc3)NC(=O)N(CC(=O)N3CCOCC3)C2=O)cc1 | 22.2% | -8.7% | 7.0% | -3.6%[12.7 µM] | -2.1%
O=C(C[C@H]1C[C@H](C(=O)N2CCOCC2)[C@@]2(CCC3CCCC3)c3[nH]c4cc(-c5ccco5)ccc4c3CCN2C1=O)NCCCn1ccnc1 | ? | 56.2µM* | · | · | -14.1%
O=C(CC1OC(=O)c2ccccc21)Nc1ccccc1N1CCOCC1 (centres undefined) | 10.6% | -13.0% | 11.5% | -21.3% | 4.4%
CCN(CC)S(=O)(=O)c1ccc2c(c1)N(CC(=O)Nc1ccc(C)cc1C)C(=O)C1CCCN21 (centres undefined) | 50.4% | -15.9% | -14.6% | 14.1µM* | ·
Cc1ccc(C(=O)Nc2ccc3c(c2)N(C)C(=O)c2ccccc2S3)cc1 | 14.4% | -33.7% | -4.8% | -11.5%[59 µM] | ·
Cc1ccc(-c2noc(C3CC(=O)N(c4ccc5c(c4)OCCO5)C3)n2)cc1 (centres undefined) | 69.7% | -21.7% | -12.9% | 4.0%[59 µM] | ·
O=C(C(=O)N1CCCc2ccccc21)c1c[nH]c2ccccc12 | 0.2% | -12.9% | -1.9% | -21.9%[0.0925 µM] | 11.4%
CCOc1ccc2nc(NC(=O)c3nc(SCc4ccccc4F)ncc3Cl)sc2c1 | 40.2% | -6.0% | -2.5% | 4.6%[59 µM] | ·
CC(C)(C)OC(=O)NCC12C=CC(O1)C1C(=O)N(Cc3ccccc3)C(=O)C12 (centres undefined) | 34.7% | -7.8% | -0.4% | 10µM* | -0.1%
SMILES | HP1b chromo inh | JMJD2A Tudor | BAZ2B block | G9a block | L3MBTL1 block
CCOC(=O)c1cc(S(=O)(=O)Nc2cc(C)c(Cl)cc2OC)[nH]n1 | 1.3%[57 µM] | ? | -34.2% | 14.1µM* | ·
O=C(O)c1ccc(C=C(c2nc3ccccc3s2)c2nc3ccccc3s2)cc1 | -14.0% | ? | ? | ? | -22.3%
COC(=O)c1[nH]c2ccc(F)cc2c1NC(=O)Nc1ccc(OC)cc1 | 15.1% | 8.7% | 7.9% | 22.2%[2.33 µM] | -4.5%
CC1=C(c2ccc(F)cc2)S(=O)(=O)N=C1N1CCC(C(=O)NCCc2cccc(C)c2)CC1 | 17.9% | -16.0% | -12.2% | -4.0%[59 µM] | ·
COc1ccc(OCC(O)CN(CC(O)COc2ccc(OC)cc2)c2cccc(O)c2)cc1 (centres undefined) | -15.5% | ? | 44.7µM* | 50.1µM* | ·
Cc1ccc2[nH]c(C)c(/C=C/c3cc[n+](C)cc3)c2c1 | -18.3% | -21.9% | ? | -100.3% | ·
CC(C)c1ccc(NC(=O)C2CCCN(S(=O)(=O)c3cccc4nsnc34)C2)cc1 (centres undefined) | 17.3% | -15.3% | · | 0.7%[59 µM] | ·
Cc1nnc(NC2=NCCC2)s1 | -6.3% | 79.4µM* | -27.9% | 28.2µM* | 2.5%
O=C(CSc1nnc(-c2ccccc2Br)o1)Nc1nncs1 | 18.0% | -13.3% | 18.9% | · | 8.8%
Cc1cc(C)c(S(=O)(=O)NCCc2ccccc2)c(C)c1 | 79.3% | 17.2% | 6.4% | 0.1%[12.7 µM] | 34.0%
CCc1cccc(NC(=O)CC(c2ccc(OC)cc2)N2Cc3ccccc3C2=O)c1 (centres undefined) | ? | -24.1% | -19.7% | -8.8%[59 µM] | ·
Cc1ccc(S(=O)(=O)NC(=O)NN2CC3CCCC3C2)cc1 (centres undefined) | 72.7% | 89.1µM* | ? | 6.9%[2.33 µM] | ·
CSc1ccccc1NC(=O)C1=CC(c2ccc3c(c2)OCO3)=NS(=O)(=O)N1C | 22.7% | -12.3% | -3.1% | -28.7%[59 µM] | ·
CCOC(=O)c1c(Nc2ccc(OC)cc2)nnc(-c2ccccc2)c1-c1ccccc1 | -11.5% | ? | ? | 7.94µM* | ·
COc1ccccc1NC(=S)NC(=O)/C=C/c1ccco1 | -12.5% | -26.2%[57.1 µM] | 50.1µM* | ? | -19.9%
CN(C)CCN(C(=O)CN1C(=O)c2ccccc2C1=O)c1nc2cc3c(cc2s1)OCO3 | 4.7% | -29.4% | 89.1µM* | ? | ·
O=c1cc[nH]c2c1ccc1c(=O)cc[nH]c12 | 13.7% | ? | -25.9% | 44.7µM* | ·
CCn1cc(C(=O)O)c(=O)c2cc(OC)ccc21 | -6.9% | 8.91µM* | ? | ? | 2.3%
CCOc1ccccc1NC(=O)c1c(NCc2ccc(C)o2)sc2c1CCC(C)C2 (centres undefined) | 37.0% | -7.1% | 2.1% | -45.2%[59 µM] | ·
COc1ccc(OC)c(S(=O)(=O)Nc2cccc(-c3ccc(N4CCCCC4)nn3)c2)c1 | ? | ? | -1.9% | 3.55µM* | ·
CCOc1cc(CNc2ccc3[nH]c(=O)[nH]c3c2)ccc1OCC(=O)NC(C)(C)C | -11.0% | -30.7% | -4.6% | 5.01µM* | -0.1%
Cc1ccccc1NC(=S)NC(=O)/C=C/c1ccco1 | ? | ? | 56.2µM* | · | ?
